Test results taken from PubChem BioAssay.
Inconclusive results are not listed. The source made the active and inactive calls.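 Rule for the calls, unless noted: active = GFP signal, as percent of the solvent control, above the screen mean plus 3 SD, about 149; inconclusive = no reading because the compound's own fluorescence upset strain identification; inactive = the rest.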

Columns and labels:
[1] = yeast TOR pathway RPL19A-GFP modulators, primary screen, cell-based, S. cerevisiae, multiplex flow cytometry (AID 1862; in the data active = percent of DMSO control GFP below about 86%;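 note: lower values mimic rapamycin by blocking the RPL19A rise seen in DMSO cells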); conditions: S. cerevisiae RPL19A-GFP strain, flow cytometry fluorescence, 3 h; at 10 µM; stronger effect = lower value
[2] = modulators of MEP2-GFP levels in yeast, primary screen, S. cerevisiae, multiplex flow cytometry (AID 1867;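 active = GFP response, as percent of the DMSO control, above the screen-wide mean plus 3 SD, about 139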;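 note: median GFP channel fluorescence of barcode-gated MEP2-GFP cells measured by flow cytometry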); conditions: S. cerevisiae MEP2-GFP strain, 3 h, at 10 µM, stronger effect = higher value, 100% means same as DMSO wells
[3] = modulators of CIT2-GFP expression in yeast, primary screen, S. cerevisiae, GFP fusion, multiplex flow cytometry (AID 1870;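 active = percent response above a set limit, the screen-wide mean plus 3 SD, cut at about 130% in these data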;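 note: barcoded CIT2-GFP strain pooled with four other GFP strains with rapamycin as positive control; median GFP fluorescence per well over plate mean of DMSO wells so 100% = DMSO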); conditions: 3 h, at 10 µM, stronger effect = higher value
[4] = modulators of LAP4-GFP expression in yeast, primary screen, S. cerevisiae, multiplex flow cytometry (AID 1873); conditions: 3 h, at 10 µM, stronger effect = higher value
[5] = modulators of AGP1-GFP expression in yeast TOR pathway, primary screen, cell-based, multiplex flow cytometry, S. cerevisiae (AID 1887;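 active = GFP signal above the screen-wide mean plus 3 SD, that is over about 124.5% of the solvent control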;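 note: AGP1-GFP fusion strain of S. cerevisiae within a five-strain barcoded multiplex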); conditions: 3 h, at 10 µM, stronger effect = higher value
[6] = inhibitors of CD8+ T cell-vesicle binding, pilot screen, LFA-1/ICAM-1 modulator project, MLPCN validation set, flow cytometry (AID 2523;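 active = response below a set limit, under 55% cells CD8-positive and vesicle-bound, and CD8 cells' 90th-percentile brightness under 279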;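 for vesicle binding response: mean PE anti-B7-1 fluorescence of CD8+ cells relative to row control; 100% = QL9-loaded vesicles with DMSO vehicle in the same plate row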); conditions: 2C mouse CD8+ T cells, at 7 µM, stronger effect = lower value; double positive events: measured here: CD8+/vesicle+ event percentage
[7] = target: Integrin beta-1 (Homo sapiens) + Integrin alpha-4 (Homo sapiens) (UniProt P13612+P05556); experiment: inhibition of HUTS-21 binding to VLA-4, pilot screen, VLA-4 allosteric modulator project, U937 cells, HUTS-21 mAb, flow cytometry, validation set (AID 2674;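 active = inhibition above 50%, about 3 SD of the validation set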;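 note: antibody binding induced by the VLA-4 ligand LDV present at three times its Kd; 0% = LDV ligand with antibody and no compound and 100% = antibody without LDV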); conditions: HUTS-21 LIBS mAb binding, at 6.7 µM, stronger effect = higher value, binding induced by LDV ligand
Chain of Integrin beta-1 (Homo sapiens) + Integrin alpha-4 (Homo sapiens) (P05556 whole entry, looked up): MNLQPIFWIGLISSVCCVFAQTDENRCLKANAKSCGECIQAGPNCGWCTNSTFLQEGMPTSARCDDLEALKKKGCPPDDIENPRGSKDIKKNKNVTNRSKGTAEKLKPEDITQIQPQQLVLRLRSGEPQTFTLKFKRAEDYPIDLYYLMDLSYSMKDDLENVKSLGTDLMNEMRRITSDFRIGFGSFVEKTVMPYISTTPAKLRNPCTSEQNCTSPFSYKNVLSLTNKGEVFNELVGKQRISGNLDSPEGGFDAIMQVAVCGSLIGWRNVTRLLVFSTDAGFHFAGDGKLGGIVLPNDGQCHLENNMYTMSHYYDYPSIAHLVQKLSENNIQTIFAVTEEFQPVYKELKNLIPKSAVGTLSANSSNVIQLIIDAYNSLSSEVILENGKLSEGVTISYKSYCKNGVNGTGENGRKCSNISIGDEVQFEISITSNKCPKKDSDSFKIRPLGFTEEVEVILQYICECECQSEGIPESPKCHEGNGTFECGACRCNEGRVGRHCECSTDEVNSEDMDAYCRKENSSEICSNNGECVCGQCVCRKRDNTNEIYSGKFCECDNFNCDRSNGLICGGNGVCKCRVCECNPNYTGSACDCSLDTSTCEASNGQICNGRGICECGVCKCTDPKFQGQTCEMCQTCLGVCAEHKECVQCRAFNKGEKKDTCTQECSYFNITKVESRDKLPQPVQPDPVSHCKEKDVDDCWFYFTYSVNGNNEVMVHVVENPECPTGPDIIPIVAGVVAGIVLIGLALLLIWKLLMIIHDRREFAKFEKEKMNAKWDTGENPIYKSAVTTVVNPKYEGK
Chain of Integrin beta-1 (Homo sapiens) + Integrin alpha-4 (Homo sapiens) (P13612 whole entry, looked up): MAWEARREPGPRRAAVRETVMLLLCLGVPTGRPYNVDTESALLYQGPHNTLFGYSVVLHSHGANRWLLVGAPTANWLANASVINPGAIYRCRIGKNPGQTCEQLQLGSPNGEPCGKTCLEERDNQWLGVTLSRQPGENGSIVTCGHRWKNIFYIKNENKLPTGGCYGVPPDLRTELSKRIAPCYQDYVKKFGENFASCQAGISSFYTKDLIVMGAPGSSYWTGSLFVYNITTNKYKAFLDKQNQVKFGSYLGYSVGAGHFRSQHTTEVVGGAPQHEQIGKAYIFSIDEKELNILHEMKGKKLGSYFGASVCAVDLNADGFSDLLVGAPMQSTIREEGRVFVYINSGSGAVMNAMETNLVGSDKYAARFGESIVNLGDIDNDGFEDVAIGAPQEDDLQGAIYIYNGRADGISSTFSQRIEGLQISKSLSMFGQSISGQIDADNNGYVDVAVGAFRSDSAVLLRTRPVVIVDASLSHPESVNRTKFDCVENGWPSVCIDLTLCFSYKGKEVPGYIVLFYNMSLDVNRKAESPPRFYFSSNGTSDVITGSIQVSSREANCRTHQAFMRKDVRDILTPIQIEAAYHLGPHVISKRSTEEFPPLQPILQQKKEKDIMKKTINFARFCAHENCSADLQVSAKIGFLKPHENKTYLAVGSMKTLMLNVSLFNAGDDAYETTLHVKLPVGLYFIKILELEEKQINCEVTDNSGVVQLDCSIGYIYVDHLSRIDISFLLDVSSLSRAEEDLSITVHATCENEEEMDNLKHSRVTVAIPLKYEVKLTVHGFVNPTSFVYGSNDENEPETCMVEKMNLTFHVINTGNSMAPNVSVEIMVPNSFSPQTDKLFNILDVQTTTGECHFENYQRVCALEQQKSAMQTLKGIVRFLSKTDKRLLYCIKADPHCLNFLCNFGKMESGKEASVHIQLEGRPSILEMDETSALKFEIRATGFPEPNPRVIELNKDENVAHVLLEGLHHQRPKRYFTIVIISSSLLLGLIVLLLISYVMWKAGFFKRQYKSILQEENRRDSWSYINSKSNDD

[8] = superoxide lowering in aged yeast cells, pilot screen, validation compound set (AID 2706;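 active = superoxide response below 65% of plate, a cut near 3 SD across the whole screen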;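 note: yeast exposed to compound for one week at 30 degrees C before staining; 100% = mean of all compound wells on the same plate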); conditions: S. cerevisiae aging, superoxide DHE fluorescence; at 10 µM, stronger effect = lower value
[9] = target: Beta-adrenergic receptor kinase 1 (Homo sapiens) (UniProt P25098); experiment: GRK2 binders displacing RNA aptamer, biochemical, validation, human GRK2, bead flow cytometry (AID 488806;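 active = aptamer binding inhibition above 30%, about 3 SD of noise from non-fluorescent compounds; inactive = inhibition at or below 30%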); conditions: bead-bound GRK2, FAM-aptamer displacement, at 10 µM, stronger effect = higher value
Chain of Beta-adrenergic receptor kinase 1 (Homo sapiens) (P25098 whole entry, looked up): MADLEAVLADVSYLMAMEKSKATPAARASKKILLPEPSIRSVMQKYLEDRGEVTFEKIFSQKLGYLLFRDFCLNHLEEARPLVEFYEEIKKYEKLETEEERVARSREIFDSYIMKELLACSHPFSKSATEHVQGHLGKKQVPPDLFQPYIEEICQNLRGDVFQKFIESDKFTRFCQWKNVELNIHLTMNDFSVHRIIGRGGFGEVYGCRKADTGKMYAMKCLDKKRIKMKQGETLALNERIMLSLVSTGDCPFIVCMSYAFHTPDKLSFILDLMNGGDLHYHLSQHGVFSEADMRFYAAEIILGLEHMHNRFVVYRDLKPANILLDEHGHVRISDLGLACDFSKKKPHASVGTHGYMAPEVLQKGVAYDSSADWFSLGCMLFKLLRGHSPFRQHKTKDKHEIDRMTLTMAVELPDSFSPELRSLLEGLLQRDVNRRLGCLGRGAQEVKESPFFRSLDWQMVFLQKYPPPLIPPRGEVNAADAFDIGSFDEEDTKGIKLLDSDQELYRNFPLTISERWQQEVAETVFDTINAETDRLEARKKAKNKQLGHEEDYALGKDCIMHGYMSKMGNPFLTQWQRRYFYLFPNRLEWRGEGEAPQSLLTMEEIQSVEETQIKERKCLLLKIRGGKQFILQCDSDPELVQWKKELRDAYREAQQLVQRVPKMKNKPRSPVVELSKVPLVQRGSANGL

[10] = target: AP-2 complex subunit beta (Homo sapiens) (UniProt P63010); experiment: inhibitors of arrestin peptide binding to AP2, pilot screen, biochemical, validation set, GST-AP2 beads, flow cytometry (AID 504541;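 active = inhibition above 54%, about 3 SD of non-fluorescent compounds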;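 note: AP2 carries R879A mutation and is captured from E. coli lysate; bead-bound FITC arrestin peptide fluorescence measuring arrestin peptide binding to AP2; 0% = DMSO wells and 100% = excess unlabeled arrestin peptide control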); conditions: FITC arrestin peptide, at 10 µM, stronger effect = higher value, AP2 beta2 appendage fragment, R879A mutant
Chain of AP-2 complex subunit beta (Homo sapiens) (P63010 whole entry, looked up, the tested form may be a part, one chain of several): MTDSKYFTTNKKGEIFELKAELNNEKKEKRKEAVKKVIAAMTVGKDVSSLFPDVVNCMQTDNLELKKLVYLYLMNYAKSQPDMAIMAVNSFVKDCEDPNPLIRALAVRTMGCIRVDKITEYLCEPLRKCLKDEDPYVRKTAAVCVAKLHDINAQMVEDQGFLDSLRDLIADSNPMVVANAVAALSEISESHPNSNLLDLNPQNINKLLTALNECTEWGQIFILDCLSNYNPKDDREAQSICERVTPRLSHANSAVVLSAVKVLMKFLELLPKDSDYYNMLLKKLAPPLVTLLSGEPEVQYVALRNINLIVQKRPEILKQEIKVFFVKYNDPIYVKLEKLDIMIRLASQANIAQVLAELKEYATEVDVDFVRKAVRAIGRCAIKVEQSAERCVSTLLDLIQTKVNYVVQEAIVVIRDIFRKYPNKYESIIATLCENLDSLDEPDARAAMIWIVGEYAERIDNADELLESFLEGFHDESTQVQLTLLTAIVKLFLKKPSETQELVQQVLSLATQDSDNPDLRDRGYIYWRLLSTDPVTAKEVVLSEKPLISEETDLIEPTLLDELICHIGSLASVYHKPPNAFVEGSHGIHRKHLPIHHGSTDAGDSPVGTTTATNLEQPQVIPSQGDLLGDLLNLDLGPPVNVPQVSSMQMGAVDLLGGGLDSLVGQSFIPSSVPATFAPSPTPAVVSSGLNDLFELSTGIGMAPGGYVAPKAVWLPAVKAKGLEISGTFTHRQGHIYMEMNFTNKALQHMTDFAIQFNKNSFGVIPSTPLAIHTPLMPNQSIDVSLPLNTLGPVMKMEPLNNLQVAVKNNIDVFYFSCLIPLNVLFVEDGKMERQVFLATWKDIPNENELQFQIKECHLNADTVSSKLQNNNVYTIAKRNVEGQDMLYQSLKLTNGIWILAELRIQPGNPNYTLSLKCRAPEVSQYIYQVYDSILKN

[11] = yeast V-ATPase proton transport modulators, S. cerevisiae, pHLuorin, HTS validation (AID 504600; in the data active = response above about 15%;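 note: plate controls were DMSO for no effect and reference compound for full effect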); conditions: S. cerevisiae pHLuorin cytosolic pH, at 10 µM, stronger effect = higher value
[12] = tested on: anti-desmoglein-3 scFv antibody binding to human DSG3; experiment: inhibitors of anti-DSG3 scFv binding to DSG3, pilot screen, biochemical, validation compound set, bead-based, flow cytometry (AID 588368;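 active = binding below the plate cutoff, the plate median minus 3 SD, with a reading above zero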;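 note: signal is the median channel fluorescence of bead-bound GFP antibody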); conditions: Protein G beads, DSG3-Fc, scFv-GFP binding, at 10 µM, stronger effect = lower value
[13] = inhibitors of fungal efflux pumps CDR1, CDR2, MDR1, pilot screen, validation compound set, multiplex, phenotypic (AID 588506;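 active = efflux inhibition above 0.42, the validation set average plus 4 SD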;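 note: Nile Red retained in cells so higher fluorescence means more efflux inhibition; 0 = negative control wells and 1 = enniatin B 25 µM full block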); conditions: S. cerevisiae pump-expressing triplex, Nile Red efflux flow cytometry; at 10 µM; stronger effect = higher value; the pumps come from Candida albicans
[14] = target: ATP-binding cassette sub-family B member 6 (Homo sapiens) (UniProt Q9NP58); experiment: ABCB6 transporter inhibitors, pilot screen, K562-ABCB6 cells, flow cytometry, validation set (AID 588550;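 active = inhibition above the screen-wide mean plus 3 SD, about 51%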;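 note: 0% = DMSO wells and 100% = benzethonium chloride 70 µM positive control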); conditions: K562-ABCB6 porphyrin accumulation, 1 h, at 10 µM, stronger effect = higher value
Chain of ATP-binding cassette sub-family B member 6 (Homo sapiens) (Q9NP58 whole entry, looked up): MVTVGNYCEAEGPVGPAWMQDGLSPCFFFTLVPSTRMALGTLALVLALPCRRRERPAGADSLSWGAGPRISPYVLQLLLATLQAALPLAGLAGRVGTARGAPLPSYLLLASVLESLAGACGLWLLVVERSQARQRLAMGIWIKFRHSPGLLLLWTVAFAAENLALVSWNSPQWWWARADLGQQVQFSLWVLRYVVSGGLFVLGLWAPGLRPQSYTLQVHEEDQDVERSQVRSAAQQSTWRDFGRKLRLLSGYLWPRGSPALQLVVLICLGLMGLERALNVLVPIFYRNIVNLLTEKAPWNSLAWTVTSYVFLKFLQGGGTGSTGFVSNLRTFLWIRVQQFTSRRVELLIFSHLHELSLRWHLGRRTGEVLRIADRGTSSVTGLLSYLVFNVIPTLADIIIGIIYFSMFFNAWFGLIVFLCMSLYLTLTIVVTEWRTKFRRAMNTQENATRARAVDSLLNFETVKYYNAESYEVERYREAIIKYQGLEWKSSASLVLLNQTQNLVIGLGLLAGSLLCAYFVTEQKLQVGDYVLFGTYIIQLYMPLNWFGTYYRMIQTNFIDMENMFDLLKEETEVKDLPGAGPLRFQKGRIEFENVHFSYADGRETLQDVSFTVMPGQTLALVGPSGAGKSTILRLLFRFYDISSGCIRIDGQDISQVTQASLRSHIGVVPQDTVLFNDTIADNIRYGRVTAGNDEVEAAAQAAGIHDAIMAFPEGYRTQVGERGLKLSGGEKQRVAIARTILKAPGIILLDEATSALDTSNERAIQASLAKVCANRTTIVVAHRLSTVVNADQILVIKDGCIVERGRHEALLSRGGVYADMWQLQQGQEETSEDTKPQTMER

[15] = promoters of myeloid differentiation in arrested cells, primary screen, cell-based, GFP/MAC1 double positive, flow cytometry, validation set (AID 588685;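 active = differentiation response of at least 50%, scaled between solvent and reference control, from cells with both markers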;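 note: compound exposure lasts four days before antibody staining and flow analysis; 0% = DMSO wells and 100% = 5 µM fulvestrant positive control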); conditions: ER-HoxA9 marrow cells, stronger effect = higher value, normalized: vehicle 0, fulvestrant 100

Row | Structure (SMILES) | percent of DMSO control GFP [1] | GFP response vs DMSO [2] | percent response of DMSO control [3] | GFP response vs DMSO [4] | GFP response, % of DMSO [5] | double positive events [6] [%] | vesicle binding response [6] | inhibition [7] | superoxide response (% of plate) [8] | aptamer binding inhibition [9] | inhibition [10] | response [11] | binding (% of control) [12] | efflux inhibition (fraction of control) [13] | inhibition [14] | differentiation response [15]
1 | OCCN1CCN(CCCN2c3ccccc3Sc3ccc(Cl)cc32)CC1 | 104% (inactive) | 104% (inactive) | 100% (inactive) | 112% (inactive) | 121% (inactive) | 64.3 | 268% (inactive) | 68.7% (active) | 111% (inactive) | -10% (inactive) | 29.9% (inactive) | 5.46% (inactive) | 115% (inactive) | 0.71 (active) | -3% (inactive) | -11.9% (inactive)
2 | COc1ccc(CCNC(=O)C(=O)Nc2ccc3c(c2)OCO3)cc1OC | 104% (inactive) | 104% (inactive) | 107% (inactive) | 101% (inactive) | 101% (inactive) | 65.2 | 220% (inactive) | -4.9% (inactive) | 96.1% (inactive) | 5% (inactive) | -11.2% (inactive) | 6.72% (inactive) | 94.1% (inactive) | -0.16 (inactive) | 10% (inactive) | -1.82% (inactive)
3 | NC(=O)OCC(COC(N)=O)c1ccccc1 | 104% (inactive) | 98.9% (inactive) | 102% (inactive) | 92.3% (inactive) | 103% (inactive) | 58.1 | 160% (inactive) | 1.62% (inactive) | 92.5% (inactive) | 4% (inactive) | -15.7% (inactive) | -9.57% (inactive) | 103% (inactive) | -0.09 (inactive) | 5% (inactive) | -1.82% (inactive)
4 | COCCn1c(/C=C/c2ccccc2)nc2ccccc21 | 96.8% (inactive) | 101% (inactive) | 93% (inactive) | 93.3% (inactive) | 87.9% (inactive) | 59.7 | 149% (inactive) | 1.62% (inactive) | 92.6% (inactive) | 2% (inactive) | 10.5% (inactive) | 0.08% (inactive) | 105% (inactive) | 0.22 (inactive) | 6% (inactive) | -5.05% (inactive)
5 | O=C(O)CCSc1nc2ccccc2s1 | 104% (inactive) | 99.9% (inactive) | 102% (inactive) | 106% (inactive) | 95.8% (inactive) | 49.5 | 183% (inactive) | -9.57% (inactive) | 115% (inactive) | 7% (inactive) | -3.62% (inactive) | -1.68% (inactive) | 101% (inactive) | 0.44 (active) | 8% (inactive) | 17.6% (inactive)
6 | CC(=O)Oc1cc(C(C)C)c(OCCN(C)C)cc1C | 103% (inactive) | 104% (inactive) | 94.9% (inactive) | 97.4% (inactive) | 99.9% (inactive) | 52.8 | 152% (inactive) | -0.24% (inactive) | 106% (inactive) | 6% (inactive) | -9.83% (inactive) | 8.27% (inactive) | 95.2% (inactive) | 0.1 (inactive) | 10% (inactive) | 19.2% (inactive)
7 | CCOc1ccc(C(=O)/C=C/c2cc(OC)c(OC)c(OC)c2)cc1 | 97.1% (inactive) | 105% (inactive) | 92% (inactive) | 105% (inactive) | 89.4% (inactive) | 54.7 | 209% (inactive) | -0.24% (inactive) | 91.6% (inactive) | -3% (inactive) | 4.7% (inactive) | 1.41% (inactive) | 104% (inactive) | 0.25 (inactive) | 4% (inactive) | 40.2% (inactive)
8 | CNCCC=C1c2ccccc2CCc2ccccc21 | 100% (inactive) | 98.9% (inactive) | 110% (inactive) | 97.4% (inactive) | 102% (inactive) | 49.9 | 151% (inactive) | 21.2% (inactive) | 110% (inactive) | 0% (inactive) | -0.2% (inactive) | 4.21% (inactive) | 100% (inactive) | -0.12 (inactive) | 11% (inactive) | -13.1% (inactive)
9 | CC(=O)Oc1ccc2occ(/C=N/c3cc(=O)[nH]c(=S)[nH]3)c(=O)c2c1 | 98% (inactive) | 102% (inactive) | 96.9% (inactive) | 91.3% (inactive) | 98.5% (inactive) | 66.1 | 181% (inactive) | 7.22% (inactive) | 90.5% (inactive) | 1% (inactive) | 25.5% (inactive) | -8.27% (inactive) | 103% (inactive) | 0.33 (inactive) | 10% (inactive) | 40.2% (inactive)
